Bioassay records from PubChem.
Compounds with a hit are over-represented: about 2.4% of the library has one in this group of screens.
CHRM1 PAM = human CHRM1 positive allosteric modulation; activation, % at 3 µM; actives 0.088% (n = 360,000); CHO-K1 hM1, Fluo-8 calcium fluorescence, ACh EC20; 0% = ACh EC20, 100% = maximal ACh; P11229; in the data active = activation above about 19%, passing the limit was not always enough
Target sequence (P11229 whole entry, looked up): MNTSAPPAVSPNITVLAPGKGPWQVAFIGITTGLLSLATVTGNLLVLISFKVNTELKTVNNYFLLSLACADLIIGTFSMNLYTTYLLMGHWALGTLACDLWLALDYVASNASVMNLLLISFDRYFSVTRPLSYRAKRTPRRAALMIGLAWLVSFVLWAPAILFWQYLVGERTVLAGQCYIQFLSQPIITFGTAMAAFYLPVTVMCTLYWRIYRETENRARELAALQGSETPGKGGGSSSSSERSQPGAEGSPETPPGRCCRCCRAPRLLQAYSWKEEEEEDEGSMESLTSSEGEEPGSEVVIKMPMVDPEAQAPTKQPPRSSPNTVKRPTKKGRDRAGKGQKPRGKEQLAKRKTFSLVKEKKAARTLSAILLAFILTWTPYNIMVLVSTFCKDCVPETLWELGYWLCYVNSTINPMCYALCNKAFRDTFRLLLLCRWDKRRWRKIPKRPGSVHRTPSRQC
CHRM1 agonist = human M1 muscarinic receptor agonism; P11229; CHO-K1 hM1, Fluo-8 calcium fluorescence, agonist mode; 0% DMSO, 100% acetylcholine EC100; activation, % at 3 µM; actives 0.33% (n = 360,000); AID 588814;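 active = activation above the run's mean compound activation plus 3 SD, cut at about 16% in these data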;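 note: peak over basal fluorescence ratio within a 140 s kinetic read after compound addition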
M1 PAM parental = M1 PAM counterscreen hit in parental CHO-K1 cells | actives 0.02% (n = 360,000) | ATP EC20, Fluo-8 calcium fluorescence; 0% at ATP EC20, 100% at ATP max | activation, % at 3 µM | AID 602247;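 active = activation above the run cutoff, the mean activation of all test compounds plus 3 SD, cut at about 40% in these data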;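 note: peak over basal fluorescence ratio in a 140 s read after ATP addition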
CHO-K1 Ca antag = M1 antagonist counterscreen hit in parental CHO-K1 cells | ATP-induced calcium, Fluo-8 fluorescence | inhibition, % at 3 µM | actives 0.6% (n = 360,000) | AID 602250;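 active = inhibition above a per-plate cutoff, the plate's mean sample inhibition plus 3 SD, cut at about 24% in these data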
M1 antag = human CHRM1 antagonism | actives 1.3% (n = 360,000) | inhibition, % at 3 µM | CHO-K1 hM1, Fluo-8 calcium fluorescence, ACh EC80 antagonist;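 active = percent inhibition above its own plate's cutoff, namely the mean of that plate's compound wells plus 3 SD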;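 note: peak over basal fluorescence ratio during 140 s after agonist addition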
M1 ag parental = M1 agonist counterscreen hit in parental CHO-K1 cells; activation, % at 3 µM; Fluo-8 calcium fluorescence; scaled to maximal ATP response, vehicle zero; actives 0.48% (n = 360,000); in the data active = activation above about 15%;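 note: untransfected CHO-K1 host cells lacking M1 receptor as counterscreen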
Each line names hits and unclear results; the compound was inactive in the other large screens; ! = repeats disagree.

CCOP(=O)(OCC)C(NC(=O)c1ccccc1)C(Cl)(Cl)Cl (stereo unspecified)	CHO-K1 Ca antag 24
C[C@H]1CN([C@@H](C)CO)C(=O)CCCn2nncc2CO[C@H]1CN(C)C(=O)Oc1ccc2ccccc2c1	none
O=c1[nH]c2ccccc2n1C1CCN(C(CCc2ccccc2)c2nnnn2-c2ccc3c(c2)OCCO3)CC1 (stereo unspecified)	none
CC1(C(O)(C#CCN2CCCCC2)c2ccccc2)CCCC1 (stereo unspecified)	M1 antag 100
COc1ccc(N2C(=O)/C(=C/c3ccc(N(C)C)o3)C(=O)NC2=S)cc1	none
CCCCc1nc(N2CCNCC2)c(C#N)c2c1CSC(C)(C)C2	M1 antag 54
O=C(c1cccc(C(F)(F)F)c1)C1CCCN(Cc2ccccc2O)C1 (stereo unspecified)	none
O=C(NN=Cc1ccc(N(CCCl)CCCl)cc1)C(=O)c1c[nH]c2ccccc12	none
O=C(Nc1ccc(C(=O)O)cc1)Oc1ccc(N(CCCl)CCCl)cc1	none
c1cc2c(cc1NC1=NCCO1)CCCC2	none
CCN(CC)CCC(=O)O[C@H]1CC[C@]2(C)C3CC[C@@]4(C)C(CC[C@]4(C)O)C3CC[C@H]2C1 (stereo partly specified)	M1 antag 50
Nc1cc(N2CCNCC2)ccc1[N+](=O)[O-]	none
COc1ccc(S(=O)(=O)N2Cc3ccccc3-n3nncc3C2)cc1	none
Oc1ccc(Cl)c(Cl)c1Cl	M1 antag 24
C[C@H]1OC[C@@H](C[N+](C)(C)C)O1	CHRM1 agonist 121, M1 antag 83
COc1ccc(-n2c(O)c(/C(C)=N/Nc3ccccc3)c(=O)[nH]c2=O)cc1	none
CC[N+](CC)(CC)CCCOC(=O)C(O)(c1ccccc1)C1CCCCC1 (stereo unspecified)	M1 antag 99
CN1C2CCC1CC(OC(=O)c1cccc(O)c1)C2 (stereo unspecified)	M1 antag 59
N#Cc1c(N2CCNCC2)nc(-c2ccco2)c2c1CCCC2	none
C[N+](C)(C)CCOC(=O)CBr	CHRM1 agonist 20
O=c1c2ccccc2nc(/C=C/c2ccc3c(c2)OCO3)n1-c1cccc(O)c1	CHO-K1 Ca antag 26
O=C(c1ccc(Cl)cc1)C1CCCN(C2CCSCC2)C1 (stereo unspecified)	M1 antag 61
CCCCCCn1c(O)c(C=Nc2c(C)n(C)n(-c3ccccc3)c2=O)c(=O)[nH]c1=O	M1 antag 47
Cc1cccc(C)c1-n1nnnc1C(c1cccs1)N1CCC2(CC1)C(=O)NCN2c1ccccc1 (stereo unspecified)	none
COc1cccc(C(c2nnnn2Cc2ccccc2)N2CCC3(CC2)C(=O)NCN3c2ccccc2)c1OC (stereo unspecified)	none
COc1ccccc1CC(=O)N1CCN(CCc2ccccc2)CC1	CHO-K1 Ca antag 25
O=C1NCN(c2ccccc2)C12CCN(C(CCc1ccccc1)c1nnnn1C1CCCCC1)CC2 (stereo unspecified)	none
COc1ccc(C(=O)C2CCCN(Cc3cnc(C)s3)C2)cc1OC (stereo unspecified)	none
Cc1ccc2nc(N3CCC(C(=O)N4CCC5(CC4)OCCO5)CC3)sc2c1	none
Cc1cc2c(cc1C)NP(=S)(c1ccccc1)N2	none
Clc1cccc(N2Cc3ccccc3-n3nncc3C2)c1	none
Brc1ccc2[nH]cc(/C=N/N3CCCCC3)c2c1	CHRM1 agonist 32
O=C(Nc1cccc(Cl)c1)N1C[C@H]2C[C@@H](C1)c1cccc(=O)n1C2	none
Cc1[nH]c2ccccc2c1CN1CCCCC1	none
Cc1ccc(N2C(=O)NC(=O)/C(=C/c3cnc(-c4ccccc4)nc3)C2=O)cc1C	none
COC(=O)C1=C(c2ccc(OCc3ccccc3)cc2)C[C@@H]2CC[C@H]1N2C(=O)NC1CCN(Cc2ccccc2)CC1	none
O=C(c1ccc2c(c1)OCO2)C1CCCN(Cc2c(F)cccc2Cl)C1 (stereo unspecified)	M1 antag 92
C#CCOC(=O)C1=CCCN(C)C1	CHRM1 agonist 106
COC(=O)C1=C(c2ccc(F)cc2F)C[C@@H]2CC[C@H]1N2C(=O)NC1Cc2ccccc2C1	none
COC(=O)C1=C(c2ccc(OCc3ccccc3)cc2)C[C@@H]2CC[C@H]1N2C	M1 antag 34
C#C[C@]1(O)CCC2C3C(=O)C=C4C=CCC[C@]4(C)C3CC[C@@]21C (stereo partly specified)	none
CCC(C)N1CCN(C(=O)Cc2ccccc2)CC1 (stereo unspecified)	CHO-K1 Ca antag 25, M1 antag 41
CC(C)[N+](C)(CCC(C(N)=O)(c1ccccc1)c1ccccc1)C(C)C	M1 antag 99
COc1c(C)cc(C(=O)C2CCCN(C3CCOCC3)C2)cc1C (stereo unspecified)	M1 antag 55
CCn1ccnc1CN1CCCC(C(=O)c2ccc(SC)cc2)C1 (stereo unspecified)	M1 antag 77
O=c1[nH]c(=O)n(C2CCCCC2)c(O)c1/C=C/C=Nc1ccccc1	CHRM1 agonist 18, M1 ag parental 18
O=C(c1cccc2ccccc12)C1CCCN(C2CCC2)C1 (stereo unspecified)	CHRM1 agonist 16, M1 antag 26
COc1ccc(-n2c(O)c(/C(C)=N/N3CCCCCC3)c(=O)[nH]c2=O)cc1	CHRM1 PAM 34
COc1cccc(-n2c(/C=C/c3ccc(O)c(O)c3)nc3ccccc3c2=O)c1	CHO-K1 Ca antag 25
C[N+](C)(N)CCOC(=O)C(O)(c1ccccc1)C1CCCCC1 (stereo unspecified)	M1 antag 100
COC(=O)C1=C(c2ccc(OCc3ccccc3)cc2)C[C@@H]2CC[C@H]1N2C(=O)NCCc1ccc(F)cc1	none
COC(=O)C1=C(c2cccc(Cl)c2)C[C@@H]2CC[C@H]1N2C(=O)N1CCCC1	none
O=C(NCC1=C(c2cccc3ccccc23)C[C@@H]2CC[C@H]1N2Cc1ccco1)c1cccs1	none
O=c1[nH]c(=O)n(Cc2ccccc2Cl)c(O)c1/C=C1/C=CC=N1	none
CCCc1cc(=O)oc2cc(OCC(=O)N3CCC(C(=O)O)(c4ccccc4)CC3)ccc12	CHO-K1 Ca antag 25
CC(C)(C)n1nnnc1C(c1cccs1)N1CCC2(CC1)C(=O)NCN2c1ccccc1 (stereo unspecified)	none
N#CC(C#N)=Cc1ccc(N2CCOCC2)cc1	none
CCOC(=O)[C@]12Cc3cc(C)ccc3[C@H]1N(C1CCCCC1)C(=O)c1cc(OC)ccc12	CHO-K1 Ca antag 25 (no result: CHRM1 PAM, CHRM1 agonist, M1 antag)
O=C(c1ccc(C(F)(F)F)cc1)C1CCCN(Cc2ccc(CO)o2)C1 (stereo unspecified)	M1 antag 61
Cc1ccc(Cn2ccccc2=N)cc1	none
O=C(Nc1ccccc1)NC1CC2CCC(C1)N2 (stereo unspecified)	M1 antag 31
